# Several values for one entry are separate records, joined by “and”; a condition that tells them apart may be missing. Equal values may be shown once. Activity calls are given as the source filed them.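 The calls were made as follows, unless noted: active = compounds whose cell count with miR-34 switched on is under 0.7 times the count with it off; inactive = the rest.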
# Assays:
# [1] = liver-stage malaria parasite growth inhibition, primary screen, cell-based, HepG2, luciferase luminescence, HepG2 viability (AID 624349; in the data active = parasite load remaining mostly below about 12%, no sharp cut-off; inactive = mostly above about 10%;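 also: 100% = mean of DMSO negative control wells on the same plate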); settings: P. berghei liver stage in HepG2, luciferase luminescence, concentration not given here; parasite load remaining: stronger effect = lower value; viability: measured here: HepG2 viability without parasites
# [2] = stimulators of nuclear beta-catenin in C2C12, primary screen, imaging, WNT3A-conditioned medium, mouse C2C12, NPC library (AID 1117326; in the data active = nuclear beta-catenin stimulation mostly above about 4.2%, no sharp cut-off; inactive = mostly below about 10%); settings: stronger effect = higher value
# [3] = stimulators of insulin release from INS-1E, primary screen, cell-based, 5 mM glucose, NPC library (AID 1117329;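 active = compound raises insulin release from rat beta cells at 5 mM glucose, no numeric limit stated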); settings: rat INS-1E insulin secretion, at 10 µM, stronger effect = higher value
# [4] = growth inhibition of GSK3B-pretreated HCT116 cells – cell-based, CellTiter-Glo, 0.2 to 20 µM (AID 1117336;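 active = compounds lowering colon cancer cell viability after pretreatment blocking the GSK3B kinase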); settings: HCT116 viability after GSK3B inhibitor, at 20 µM, stronger effect = higher value
# [5] = inhibition of endothelial tube formation, primary screen, imaging, VEGF stimulated, CD31 staining, tube area, NPC library (AID 1117340;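 active = compound that reduces growth-factor-driven endothelial tube area in a mixed cell culture, no cutoff stated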); settings: VEGF-stimulated ADSC/ECFC co-culture, at 10 µM, stronger effect = higher value
# [6] = glucagon-like peptide 1 release enhancers, primary assay, NCI-H716 cell line, NPC library (AID 1117341;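 active = compound raises GLP1 secretion from the human gut endocrine cells, with no numeric limit stated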); settings: NCI-H716 cells, at 10 µM, stronger effect = higher value
# [7] = HCT116 colon cancer cell growth inhibition, primary screen, CellTiter-Glo luminescence, NPC library (AID 1117342;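 active = compounds that lower survival of HCT116 colon cancer cells in the luminescence readout, no numeric limit stated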); settings: at 20 µM (top of the series)
# [8] = CellTiter-Glo luminescent readout of SW480 viability loss, NPC library primary (AID 1117343;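 active = compounds that lower viability of the colon cancer cells in the luminescence readout, with no numeric limit stated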); settings: CellTiter-Glo luminescence; at 20 µM (top of the series) unless noted
# [9] = decreased DLD-1 cellular survival, CellTiter-Glo luminescent readout, NPC compound collection, primary HTS (AID 1117346;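 active = compounds that lower survival of DLD-1 colon cancer cells in the luminescence readout, no cutoff given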); settings: DLD-1 viability, CellTiter-Glo luminescence; at 20 µM (top of the series)
# [10] = differential killing of epithelial or mesenchymal cells, primary screen, imaging, PC-3E GFP, TEM4-18 mCherry, co-culture (AID 1345086;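 active = compounds killing one labelled cell type while sparing the other, by normalised counts and ratio limits, not self-fluorescent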;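 as to all read-outs here: cells exposed to compound for 72 h before imaging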;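 as to red/green cell ratio (normalised): normalised mesenchymal count divided by normalised epithelial count so high means epithelial killing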); settings: imaging cell counts, at 1 µM; for red/green cell ratio (normalised): actives lie on both sides, counts scaled to control wells, 1 = unselective
# [11] = sensitizers of A549 cells to miR-34 induction, primary screen, imaging, A549 dox-inducible miR-34, nuclei and caspase counts (AID 1347080); settings: A549 miR-34 inducible, Hoechst nuclei count, 48 h
# [12] = survival rescue of mitochondrial mutant cells in low glucose, primary screen, MELAS cybrids, Rieske KO mouse fibroblasts, CellTiter-Glo (AID 1508586;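 active = mean z-score across replicates of 1.96 or higher in either the MELAS or the Rieske mutant cell line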;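 also: z relative to plate mean and SD of compound and empty wells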)
# [13] = molecular target: NAD(+) hydrolase SARM1 (Homo sapiens) (UniProt Q6SZW1); assay: SARM1 TIR NADase inhibitors, cell lysate, NAD-Glo luminescence (AID 1508614;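 active = compound whose remaining NAD level is above about 45 nM, limit read from the data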;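 also: higher remaining NAD means stronger inhibition of SARM1 NADase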); settings: SAM-TIR HEK293T lysate NADase, at 1 µM, stronger effect = higher value
# Chain of NAD(+) hydrolase SARM1 (Homo sapiens) (Q6SZW1 whole entry, looked up): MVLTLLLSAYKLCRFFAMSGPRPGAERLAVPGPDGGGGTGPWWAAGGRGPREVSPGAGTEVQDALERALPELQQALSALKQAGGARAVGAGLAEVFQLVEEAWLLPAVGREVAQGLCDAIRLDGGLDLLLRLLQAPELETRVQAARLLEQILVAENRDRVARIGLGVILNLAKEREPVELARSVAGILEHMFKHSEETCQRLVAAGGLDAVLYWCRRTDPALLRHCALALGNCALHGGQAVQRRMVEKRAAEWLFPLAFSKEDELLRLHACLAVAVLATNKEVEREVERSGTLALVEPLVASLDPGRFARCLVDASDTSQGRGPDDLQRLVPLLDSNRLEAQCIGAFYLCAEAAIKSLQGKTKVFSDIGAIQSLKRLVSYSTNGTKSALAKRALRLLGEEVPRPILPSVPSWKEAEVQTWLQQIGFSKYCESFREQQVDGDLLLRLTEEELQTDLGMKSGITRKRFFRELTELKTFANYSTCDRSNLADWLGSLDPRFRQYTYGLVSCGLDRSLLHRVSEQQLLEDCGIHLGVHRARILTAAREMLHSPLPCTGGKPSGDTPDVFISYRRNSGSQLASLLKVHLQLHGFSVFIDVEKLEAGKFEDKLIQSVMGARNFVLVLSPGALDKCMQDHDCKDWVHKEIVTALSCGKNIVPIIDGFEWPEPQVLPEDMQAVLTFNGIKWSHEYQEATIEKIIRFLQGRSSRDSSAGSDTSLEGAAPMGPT
# [14] = hESC survival regulators, cell-based (AID 493140; call rule not given here;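 also: cells exposed to compounds for four days before counting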); settings: human embryonic stem cell survival screen; stronger effect = higher value
# [15] = measured here: epithelial PC-3E GFP cell survival
# [16] = measured here: mesenchymal TEM4-18 mCherry cell survival
# [17] = stronger effect = lower value, cell number ratio, induced over uninduced
# [18] = measured here: relative caspase fold change +Dox/-Dox
# [19] = measured here: total cells with miR-34 induction, stronger effect = lower value
# [20] = measured here: total cells without miR-34 induction
# [21] = MELAS cybrid survival, CellTiter-Glo 48 h, stronger effect = higher value
# [22] = Rieske KO mouse fibroblast survival, CellTiter-Glo 72 h
smiles,measurement,setting,value
CC(C)(C)C(=O)C(Oc1ccc(Cl)cc1)n1ccnc1 (stereo unspecified),parasite load remaining,[1],15% (inactive)
same,viability,[1],70%
same,nuclear beta-catenin stimulation,[2]; at 10 µM,2.6% (inactive)
same,nuclear beta-catenin stimulation,"[2]; stimulation, at 2 µM",1.9%
same,insulin secretion stimulation,[3],2.5% (inactive)
same,viability decrease,[4],6.3% (inactive)
same,tube area decrease,[5],11.3% (inactive)
same,GLP1 secretion stimulation,[6],7.4% (inactive)
same,inhibition of viability,[7],34.8% (inactive)
same,viability decrease (inhibition),[8],27.1% (inactive)
same,viability decrease (inhibition),[9],44.1% (inactive)
same,red/green cell ratio (normalised),[10],0.92 (inactive)
same,normalised cell number,[10]; [15],0.94
same,normalised cell number,[10]; [16],0.86
same,fold change,[11]; [17],0.911 (inactive) and 0.872 (inactive)
same,fold change,[11]; [18],1.11 and 1.1
same,cell count,[11]; [19],8350 and 8730
same,cell count,[11]; [20],9170 and 10000
same,z-score,[12]; [21],-0.118 (inactive) and 0.2 (inactive)
same,z-score,[12]; [22],-0.278 and -0.284
same,remaining NAD,[13],10 nM (inactive)
O=C(Oc1ccccc1C(=O)O)c1ccccc1O,parasite load remaining,[1],63.4% (inactive)
same,viability,[1],139%
same,nuclear beta-catenin stimulation,[2]; at 10 µM,0.1% (inactive)
same,nuclear beta-catenin stimulation,"[2]; stimulation, at 2 µM",0.1%
same,insulin secretion stimulation,[3],-0.5% (inactive)
same,viability decrease,[4],13.4% (inactive)
same,tube area decrease,[5],3.9% (inactive)
same,GLP1 secretion stimulation,[6],-0.4% (inactive)
same,inhibition of viability,[7],0.8% (inactive)
same,viability decrease (inhibition),[8],16.6% (inactive)
same,viability decrease (inhibition),[9],24.3% (inactive)
same,red/green cell ratio (normalised),[10],1.15 (inactive)
same,normalised cell number,[10]; [15],1.17
same,normalised cell number,[10]; [16],1.35
same,fold change,[11]; [17],0.931 (inactive) and 0.896 (inactive)
same,fold change,[11]; [18],1.03 and 3.07
same,cell count,[11]; [19],8500 and 11000
same,cell count,[11]; [20],9120 and 12300
same,z-score,[12]; [21],-0.0904 (inactive)
same,z-score,[12]; [22],-0.293
same,remaining NAD,[13],10 nM (inactive)
CNCCc1ccccn1,survival,[14],9.67 (inactive)
same,parasite load remaining,[1],177% (inactive) and 67% (inactive) and 40.9% (inactive)
same,viability,[1],106% and 76.5% and 92.3%
same,nuclear beta-catenin stimulation,[2]; at 10 µM,0.2% (inactive)
same,nuclear beta-catenin stimulation,"[2]; stimulation, at 2 µM",1.8%
same,insulin secretion stimulation,[3],-0.8% (inactive)
same,viability decrease,[4],5.6% (inactive)
same,tube area decrease,[5],-1.2% (inactive)
same,GLP1 secretion stimulation,[6],-0.6% (inactive)
same,inhibition of viability,[7],-13.4% (inactive)
same,viability decrease (inhibition),[8],-3.4% (inactive)
same,viability decrease (inhibition),[9],1.9% (inactive)
same,red/green cell ratio (normalised),[10],1.06 (inactive)
same,normalised cell number,[10]; [15],1.06
same,normalised cell number,[10]; [16],1.12
same,fold change,[11]; [17],0.848 (inactive) and 0.92 (inactive) and 0.919 (inactive)
same,fold change,[11]; [18],1.09 and 0.698 and 1.77
same,cell count,[11]; [19],9020 and 8170 and 11700
same,cell count,[11]; [20],10600 and 8880 and 12700
same,z-score,[12]; [21],-0.325 (inactive) and 0.341 (inactive)
same,z-score,[12]; [22],-0.163 and 0.19
same,remaining NAD,[13],10 nM (inactive)
CC1CC(OC(=O)c2ccccc2O)CC(C)(C)C1 (stereo unspecified),survival,[14],6 (inactive)
same,parasite load remaining,[1],86.4% (inactive) and 63% (inactive)
same,viability,[1],75.8% and 101%
same,nuclear beta-catenin stimulation,[2]; at 10 µM,1.8% (inactive)
same,nuclear beta-catenin stimulation,"[2]; stimulation, at 2 µM",-0.1%
same,insulin secretion stimulation,[3],0% (inactive)
same,viability decrease,[4],-63.6% (inactive)
same,tube area decrease,[5],4.9% (inactive)
same,GLP1 secretion stimulation,[6],-7.6% (inactive)
same,inhibition of viability,[7],9.33% (inactive)
same,viability decrease (inhibition),[8],6% (inactive)
same,viability decrease (inhibition),[9],-0.4% (inactive)
same,red/green cell ratio (normalised),[10],1.12 (inactive)
same,normalised cell number,[10]; [15],1.37
same,normalised cell number,[10]; [16],1.53
same,fold change,[11]; [17],0.96 (inactive) and 0.853 (inactive)
same,fold change,[11]; [18],0.489 and 3.24
same,cell count,[11]; [19],9060 and 10300
same,cell count,[11]; [20],9440 and 12000
same,z-score,[12]; [21],-0.66 (inactive)
same,z-score,[12]; [22],-0.623
same,remaining NAD,[13],10 nM (inactive)

# — PubChem BioAssay
